# Measured potencies and affinities stand elsewhere. A number with no mark means an inactive call.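 How the source made its calls: active means peak inhibition of the KCNQ2 potassium channel over 30% at some tested dose, with a fitted dose response curve; inactive means no inhibition at any dose, or no curve fitted.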
# Target: Potassium voltage-gated channel subfamily KQT member 2 (Rattus norvegicus) (UniProt O88943)
# Experiment: block of rat KCNQ2 potassium channel – cell-based, FluxOR thallium flux, concentration-response, selectivity assay for TASK1 inhibitor project, SAR follow-up (AID 652192)
# Conditions: KCNQ2 cell line, FluxOR thallium flux fluorescence; series mostly up to 30 µM; flux ratio, lower = inhibition: at the top concentration
# Chain of Potassium voltage-gated channel subfamily KQT member 2 (Rattus norvegicus) (O88943 whole entry, looked up): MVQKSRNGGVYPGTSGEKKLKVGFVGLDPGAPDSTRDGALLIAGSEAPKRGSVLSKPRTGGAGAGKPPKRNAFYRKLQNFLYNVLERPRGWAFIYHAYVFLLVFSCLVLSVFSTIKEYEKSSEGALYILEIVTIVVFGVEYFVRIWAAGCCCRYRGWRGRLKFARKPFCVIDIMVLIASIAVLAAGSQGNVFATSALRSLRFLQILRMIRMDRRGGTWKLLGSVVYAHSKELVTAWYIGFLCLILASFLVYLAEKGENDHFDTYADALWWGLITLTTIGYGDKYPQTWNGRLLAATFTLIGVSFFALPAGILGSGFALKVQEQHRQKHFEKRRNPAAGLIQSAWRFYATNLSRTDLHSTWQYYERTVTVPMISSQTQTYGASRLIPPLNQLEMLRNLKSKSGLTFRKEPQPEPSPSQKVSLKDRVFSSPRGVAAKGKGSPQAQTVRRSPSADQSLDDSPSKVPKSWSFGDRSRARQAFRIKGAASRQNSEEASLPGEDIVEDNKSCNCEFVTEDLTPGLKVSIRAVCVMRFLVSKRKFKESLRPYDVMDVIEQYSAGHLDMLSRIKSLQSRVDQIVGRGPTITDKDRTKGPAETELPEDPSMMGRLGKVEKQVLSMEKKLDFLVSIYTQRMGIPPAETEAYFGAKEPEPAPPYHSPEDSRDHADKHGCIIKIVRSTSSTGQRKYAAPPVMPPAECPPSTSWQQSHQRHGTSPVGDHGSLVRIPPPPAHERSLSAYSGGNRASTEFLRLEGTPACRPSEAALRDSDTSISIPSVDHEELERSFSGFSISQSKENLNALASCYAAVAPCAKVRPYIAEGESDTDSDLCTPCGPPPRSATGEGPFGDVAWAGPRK
row,Compound,"flux ratio, lower = inhibition"
1,CCOc1ccccc1NC(=O)c1cccc(NC(=O)c2ccc(C(F)(F)F)cc2)c1,0.195
2,CCOc1ccccc1NC(=O)c1cccc(NC(=O)c2ccc(OC)cc2)c1,0.172
3,O=C(Nc1cccc(NC(=O)c2cccs2)c1)c1ccccc1,0.191
4,CCOc1ccccc1C(=O)Nc1cccc(NC(=O)c2ccccc2OC)c1,0.173
5,COc1ccccc1NC(=O)c1cccc(NC(=O)c2ccccc2C(F)(F)F)c1,0.178
6,Cc1cccc(C(=O)Nc2cccc(NC(=O)c3cccc(C)c3)c2)c1,0.203
7,CCOc1ccccc1NC(=O)c1cccc(NC(=O)c2cccc(C(F)(F)F)c2)c1,0.174
8,CCOc1ccccc1NC(=O)c1cccc(NC(=O)c2ccccc2C(F)(F)F)c1,0.183
9,O=C(Nc1ccccc1Cl)c1cccc(NC(=O)C2CCCC2)c1,0.161
10,Cc1ccccc1C(=O)Nc1cccc(NC(=O)c2ccccc2)c1,0.195
11,O=C(Nc1cccc(NC(=O)c2ccccc2Cl)c1)c1ccccc1,0.169
12,CCOc1cccc(NC(=O)c2cccc(NC(=O)C3CCCC3)c2)c1,0.125
13,O=C(Nc1cccc(NC(=O)c2ccc(Cl)cc2)c1)c1ccccc1,0.153
14,O=C(Nc1cccc(NC(=O)c2cccnc2)c1)c1ccccc1,0.219
15,COc1ccc(F)cc1C(=O)Nc1cccc(NC(=O)c2cccc(C)c2)c1,0.39
16,COc1ccccc1NC(=O)c1cccc(NC(=O)CC2CCCC2)c1,0.162
17,O=C(Nc1cccc(NC(=O)c2ccccc2)c1)c1ccccc1,0.155
18,O=C(Nc1cccc(NC(=O)c2ccoc2)c1)c1ccccc1,0.171

# Source: PubChem BioAssay AID652192 (Johns Hopkins Ion Channel Center, 2013)
